Consider seven molecules from PubChem BioAssay (NCATS).

For some of these results: Potency and affinity values are given separately. Activity calls are given as the source filed them.

For assay [1] the following is noted: Ebola virus entry reporter assay, green channel fluorescence. (Reporter assays use an easily measured gene product as a stand-in for the process of interest.)
For assay [2] the following is noted: Ebola virus entry cell assay, ratio channel.
For assay [3] the following is noted: Ebola virus entry assay, reporter ratio channel; AC50: Channel type: primary unless noted; outcome: Channel type: primary unless noted.
For assay [4] the following is noted: Ebola virus entry assay, blue channel (ratio component).

For the molecule `CC(C)(C)NC[C@H](O)COc1ccccc1C1CCCC1`, the molecule was called inactive in assay [1]. For the same molecule, the AC50 (as a rule, the concentration giving half of the maximal activity seen) in assay [2] is 3.55 µM (active).

Turning to `CO[C@H]1C[C@@H]2CC[C@@H](C)[C@@](O)(O2)C(=O)C(=O)N2CCCC[C@@H]2C(=O)O[C@H]([C@@H](C)C[C@@H]2CC[C@H](O)[C@H](OC)C2)CC(=O)[C@H](C)C=C(C)[C@@H](O)[C@@H](OC)C(=O)[C@H](C)C[C@H](C)C=CC=CC=C1C`, the outcome in assay [3] was “inactive [Channel type: confirmation]”. The outcome in assay [4] and in assay [2] was inactive.

As to `CO[C@H]1C=CO[C@@]2(C)Oc3c(C)c(O)c4c(O)c(c(/C=N/N5CCN(C6CCCC6)CC5)c(O)c4c3C2=O)NC(=O)/C(C)=C\C=C[C@H](C)[C@H](O)[C@@H](C)[C@@H](O)[C@@H](C)[C@H](OC(C)=O)[C@@H]1C`, the call in assay [1] and in assay [2] was inactive.

In the case of `N#Cc1ccc2c(c1)N(CCCN1CCC(O)CC1)c1ccccc1S2`, the AC50 in assay [2] was 22.4 µM (active).

With `C[C@]12C=CC(=O)N[C@@H]1CC[C@@H]1[C@@H]2CC[C@]2(C)[C@@H](C(=O)Nc3cc(C(F)(F)F)ccc3C(F)(F)F)CC[C@@H]12`, the outcome in assay [2] was inactive.

Consider `CO[C@@H]1[C@@H](O[C@@H]2O[C@H](C)[C@@H](O[C@H]3C[C@@](C)(O)[C@@H](O)[C@H](C)O3)[C@H](N(C)C)[C@H]2O)[C@@H](CC=O)C[C@@H](C)[C@@H](O[C@@H]2CC[C@H](N(C)C)[C@@H](C)O2)/C=C/C=C/C[C@@H](C)OC(=O)C[C@H]1O`, for which, in assay [2], the concentration at half-maximal activity (AC50) was 11.2 µM (active).

Turning to `CN(C)CCOc1ccc(/C(=C(/CCCl)c2ccccc2)c2ccccc2)cc1`, the outcome in assay [3] was “inactive [Channel type: confirmation]”. In assay [4], the result was inactive. In addition, in assay [2], the AC50 was 3.55 µM (active).
